Columns and labels:
[1] = tested on: Human papillomavirus type 1a protein E7 (residues 44-93); assay: HPV1a E7 fragment binders on microarrays, primary screen, biochemical, small-molecule microarray, residues 44-93, 635 nm fluorescence (AID 1108); conditions: small-molecule microarray binding, fluorescence 635 nm; higher = more signal;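 further: E7 fragment applied at 1 µg/mL in TBST for 1 h at 4 C; score combines spot fluorescence with its signal to noise ratio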
[2] = modulators of HCV replicon luciferase signal, primary screen, HCV replication inhibitor project, Huh7 cells, luciferase reporter (AID 1109); conditions: 48 h, higher = more signal;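 further: huh7 hepatoma cells harbouring a luciferase neomycin HCV replicon reporter; luciferase luminescence as measure of HCV replicon replication; test concentration not given here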
[3] = target: Left-right determination factor 2 (Homo sapiens) (UniProt O00292); assay: LEFTY2 binders on small-molecule microarrays, primary screen, biochemical, small-molecule microarray, 635 nm fluorescence scan (AID 1110); conditions: LEFTY2 binding, higher = more signal
Chain of Left-right determination factor 2 (Homo sapiens) (O00292 whole entry, looked up): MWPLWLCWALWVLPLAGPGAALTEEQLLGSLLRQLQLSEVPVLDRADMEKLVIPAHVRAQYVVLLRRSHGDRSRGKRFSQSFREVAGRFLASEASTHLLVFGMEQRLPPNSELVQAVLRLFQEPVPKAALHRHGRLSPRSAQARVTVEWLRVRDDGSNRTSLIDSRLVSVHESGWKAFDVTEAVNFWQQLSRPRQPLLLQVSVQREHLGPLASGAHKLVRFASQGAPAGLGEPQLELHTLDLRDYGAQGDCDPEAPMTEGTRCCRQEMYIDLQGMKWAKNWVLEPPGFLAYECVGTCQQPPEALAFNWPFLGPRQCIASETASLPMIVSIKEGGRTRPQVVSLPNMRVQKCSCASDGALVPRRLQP

[4] = target: Calmodulin-1 (Homo sapiens) (UniProt P0DP23); assay: CALM1 binders on microarrays, EGTA buffer, profiling panel, biochemical, small-molecule microarray, Cy5-labelled CALM1 (AID 1111); conditions: Cy5-CALM1 binding fluorescence, higher = more signal;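 further: labelled calmodulin applied in Tris saline Tween buffer holding calcium plus EGTA and DTT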
[5] = target: Calmodulin-1 (Homo sapiens) (UniProt P0DP23); assay: calcium-bound CALM1 binders on microarrays, profiling panel, artefact control for SMM control-protein annotation, biochemical, small-molecule microarray, Cy5-labelled CALM1, plus calcium (AID 1112); conditions: Cy5-CALM1 binding fluorescence, higher = more signal;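 further: score merges spot fluorescence with signal to noise from triplicate slides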
[6] = small-molecule microarray binders of probe aWnt5a, primary screen, biochemical, biotinylated probe, 635/667 nm fluorescence (AID 1113); conditions: higher = more signal;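 further: score merges 667 nm fluorescence intensity with signal-to-noise per printed feature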
[7] = small-molecule microarray binders of probe aShh, primary screen, biochemical, biotinylated probe, 635/667 nm fluorescence (AID 1114); conditions: higher = more signal;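 further: probe is biotin-labelled aShh protein from a stem cell growth factor screen; measures binding of labelled protein to compounds printed on the slide; score merges feature fluorescence at 667 nm with signal-to-noise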
[8] = small-molecule microarray binders of probe aNog, primary screen, biochemical, biotinylated probe, 635/667 nm fluorescence (AID 1115); conditions: higher = more signal;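 further: probe is biotinylated aNog protein used at 0.15 µg/mL for 1 h at 4 C; z-score combines 667 nm fluorescence of each spot with its signal to noise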
[9] = target: Torsin-1A-interacting protein 1 (Homo sapiens) (UniProt Q5JTV8); assay: LAP1 binders from COS7 cell lysate, primary screen, small-molecule microarray, 635/667 nm fluorescence (AID 1116); conditions: COS7-hLAP1 lysate binding, 635 nm fluorescence, higher = more signal
Chain of Torsin-1A-interacting protein 1 (Homo sapiens) (Q5JTV8 whole entry, looked up): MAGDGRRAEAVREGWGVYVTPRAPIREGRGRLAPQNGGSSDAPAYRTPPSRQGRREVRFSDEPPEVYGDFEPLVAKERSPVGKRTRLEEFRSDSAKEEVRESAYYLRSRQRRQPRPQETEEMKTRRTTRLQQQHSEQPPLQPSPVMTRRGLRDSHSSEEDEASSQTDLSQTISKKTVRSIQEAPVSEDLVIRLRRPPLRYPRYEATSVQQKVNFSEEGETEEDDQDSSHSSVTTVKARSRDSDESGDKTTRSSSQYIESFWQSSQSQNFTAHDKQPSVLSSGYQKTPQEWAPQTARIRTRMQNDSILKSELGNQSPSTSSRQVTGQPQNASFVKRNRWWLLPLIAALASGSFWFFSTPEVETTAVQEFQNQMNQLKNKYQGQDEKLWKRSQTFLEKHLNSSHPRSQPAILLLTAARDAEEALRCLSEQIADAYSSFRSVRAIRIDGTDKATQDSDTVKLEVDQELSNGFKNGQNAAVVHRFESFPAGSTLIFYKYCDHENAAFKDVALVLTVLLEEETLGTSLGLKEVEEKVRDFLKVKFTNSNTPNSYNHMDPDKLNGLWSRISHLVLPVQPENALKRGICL

[10] = target: Alpha-bungarotoxin (Bungarus multicinctus) (UniProt P60615); assay: alpha-bungarotoxin binders on microarray, profiling panel, artefact control for SMM control protein annotation, biochemical, small-molecule microarray, Alexa647 label, 635/667 nm fluorescence (AID 1117); conditions: alpha-BTX-A647 binding fluorescence, higher = more signal
Chain of Alpha-bungarotoxin (Bungarus multicinctus) (P60615 whole entry, looked up): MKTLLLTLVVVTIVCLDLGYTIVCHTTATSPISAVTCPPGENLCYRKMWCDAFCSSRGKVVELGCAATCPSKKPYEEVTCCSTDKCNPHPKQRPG

Structure (SMILES) | composite z-score [1] | z-score [2] | composite z-score [3] | composite z-score [4] | composite z-score [5] | composite z-score [6] | composite z-score [7] | composite z-score [8] | composite z-score [9] | composite z-score [10]
[N-]=[N+]=NCc1ccccc1[C@H]1OC(c2ccc(OCCCO)cc2)=N[C@@]1(CCS(=O)(=O)c1ccccc1)C(=O)NCc1ccccc1 | 1.4 | -2.04 | 0.115 | 1.65 | 0.84 | 0.0253 | 0.14 | 0.543 | 0.804 | 2.15
COCCOC(=O)N1C(=O)[C@@]2(c3ccccc31)[C@H](c1ccc(OCCO)cc1)N1[C@H](c3ccccc3)[C@H](c3ccccc3)OC(=O)[C@H]1[C@@H]2C(=O)N1CCCCCCC1 | 1.52 | -1.56 | 1.83 | 3.21 | 1.79 | 1.61 | 3.26 | 3.73 | 5.85 | 5.03
CC(C)CNC(=O)[C@@]1(c2ccc([N+](=O)[O-])cc2)CC(=O)N(C2CCCCC2)[C@@H]1c1ccc(CO)cc1 | 0.292 | -1.07 | 0.155 | 0.1 | -0.151 | -0.0539 | -0.0553 | 0.323 | 2 | 0.0127
O=C1OCCC=C[C@H]2OC34C=CCN(c5ccc(Cl)cc5)C(=O)[C@H]3N(CCCCCCO)C(=O)[C@@H]4C12 (stereo not given in full) | -0.344 | -0.476 | -1.25 | -0.869 | -0.593 | -0.152 | -0.109 | 0.0422 | -0.307 | -1.35
COc1ccc(C(=O)Nc2cccc(CN3C(=O)[C@]4(O[C@H](CCn5cc([C@H](O)c6ccccc6)nn5)[C@@H]([Si](C)(C)c5ccc(OC)cc5)[C@@H]4C)c4ccccc43)c2)cc1 | 1.38 | -5.19 | 0.126 | -0.0002 | -0.614 | -0.13 | -0.0793 | 0.189 | 0.361 | 1.09
CO[C@H]1O[C@H](CO)[C@@H](OC(=O)Nc2ccc(C#N)cc2)[C@@H]2OC(=O)[C@H](Cc3cccc(Br)c3)C/C=C/C[C@@H](Cc3cccc(Br)c3)C(=O)O[C@@H]12 | 1.02 | -3.4 | 0.721 | 0.211 | -0.121 | -0.104 | 0.326 | 0.886 | 0.318 | 0.764
COCCOC(=O)N1C(=O)[C@@]2(c3ccccc31)[C@H](c1ccccc1OCCO)N1[C@H](c3ccccc3)[C@H](c3ccccc3)OC(=O)[C@H]1[C@@H]2C(N)=O | 1.19 | -2.76 | 0.574 | 1.93 | 0.208 | 0.0317 | 0.0121 | 0.389 | 1.29 | 1.14
O=C1C2C=CC(C(O)c3ccco3)N(Nc3ccccc3)C2C(=O)N1c1ccccc1 (stereo not given) | -0.335 | 0.305 | -0.756 | -0.136 | 0.245 | -0.006 | 0.0121 | 0.181 | -0.479 | -0.0188
COCCOC(=O)N1C(=O)[C@@]2(c3cc(C#CCNC(N)=O)ccc31)[C@H](c1ccc(O)cc1)N1[C@H](c3ccccc3)[C@H](c3ccccc3)OC(=O)[C@H]1[C@@H]2C(N)=O | -0.8 | -0.101 | -2.24 | -0.747 | 0.502 | -0.377 | -0.378 | -0.0585 | -0.448 | -2.27
O=C(CS)NCCCCCCNC(=O)[C@@H]1C[C@@H]2C(=O)NCC(=O)N2[C@@H]1c1ccc(O)cc1 | -1.1 | 0.394 | -0.601 | 1.16 | 0.754 | -0.239 | -0.0035 | 0.0595 | -0.549 | -1.04
C#C[C@@H](CC)O[Si](C#CCCCC#N)(C(C)C)C(C)C | 0.294 | -0.923 | 0.0737 | -0.442 | -0.104 | -0.139 | 0.0483 | -0.121 | 0.372 | -0.275
CCN(CC)c1ccc(N2CC=CC34O[C@@H]5/C=C\CCC(C)OC(=O)C5[C@H]3C(=O)N(C(C)CO)[C@@H]4C2=O)cc1 (stereo not given in full) | -0.344 | 0.0645 | -0.292 | -0.847 | -1.66 | -0.0346 | -0.0709 | -0.318 | 0.187 | -1.04
CCCCC=C[C@@H](NC(=O)c1ccccc1)c1ccccc1 | 1.38 | 1.02 | -0.174 | 1.87 | 1.28 | -0.0229 | -0.253 | -0.578 | 0.206 | 0.448
COCCOC(=O)N1C(=O)[C@@]2(c3cc(C#CCC(C(=O)OC)C(=O)OC)ccc31)[C@H](C(=O)NC[C@H](O)c1ccccc1)[C@H]1C(=O)O[C@H](c3ccccc3)[C@H](c3ccccc3)N1[C@@H]2c1ccc(OCCO)cc1 | 1.36 | -1.92 | 0.793 | 1.39 | -0.0628 | -0.0792 | 0.0141 | -0.367 | 0.314 | 0.973
CCOC(=O)C[C@H]1[C@H](OC(=O)c2cc3ccccc3oc2=O)[C@@H](NC(=O)c2ccc3ccccc3c2)c2cc(OCCCO)ccc2N1C(=O)Cc1ccc(OC)cc1 | 1.16 | -1.6 | 0.763 | 0.31 | -0.239 | -0.0648 | 0.0588 | -0.0047 | 0.546 | 0.259
[N-]=[N+]=NCc1ccccc1[C@@H]1OC(c2ccc(OCCCO)cc2)=N[C@]1(Cc1ccccc1)C(=O)NCCN1CCOCC1 | 1.42 | -2.37 | 0.133 | 1.2 | 0.558 | 0.0825 | 0.1 | 0.684 | 0.946 | 0.63
Cc1ccc(N2C(=O)c3ccccc3[C@](C)(C(=O)NCc3ccccc3)[C@@H]2c2ccc(CO)cc2)nc1 | -0.192 | 0.478 | -0.0146 | -0.416 | -0.497 | 0.0079 | -0.0837 | -0.108 | 0.263 | -0.3
COc1ccc([Si](C)(C)[C@H]2[C@H](CCO)O[C@@]3(C(=O)N(Cc4ccccc4)c4ccc(N5C(=O)c6ccccc6Oc6ccccc65)cc43)[C@@H]2C)cc1 | 0.647 | -4.49 | -0.358 | 0.425 | 0.773 | 0.0431 | 0.213 | 0.195 | 0.323 | 0.178
COc1ccc([Si](C)(C)[C@@H]2[C@@H](CC(=O)N3Cc4ccccc4C[C@H]3CO)O[C@]3(C(=O)N(Cc4ccc(N5CCC5=O)cc4)c4ccccc43)[C@H]2C)cc1 | 1.02 | -3.58 | 0.759 | 1.04 | -0.0245 | -0.124 | -0.16 | -0.388 | 1.24 | 0.963
CCC(CC)C(O)C1C=CC2C(=O)N(c3ccccc3)C(=O)C2N1Nc1ccc([N+](=O)[O-])cc1 (stereo not given) | 1.47 | -0.451 | -0.139 | 1.27 | 0.717 | 0.152 | 0.04 | 0.0323 | 0.0001 | 1.42
O=C1O[C@H](c2ccccc2)[C@H](c2ccccc2)N2[C@H]1[C@@H](C(=O)O)[C@]1(C(=O)Nc3ccc(C#CC4(O)CCCCCC4)cc31)[C@H]2c1ccc(O)cc1 | 0.628 | -0.772 | -0.114 | 0.277 | 0.431 | -0.124 | 0.0611 | -0.291 | -0.0781 | -0.0118
COC(=O)C(CC#Cc1ccc2c(c1)[C@]1(C(=O)N2)[C@H](C(=O)Nc2nc3ccccc3s2)[C@H]2C(=O)O[C@H](c3ccccc3)[C@H](c3ccccc3)N2[C@@H]1c1ccc(OCCO)cc1)C(=O)OC | 1.39 | -1.85 | 0.768 | 1.52 | 0.326 | 0.189 | 0.427 | 1 | 2.02 | 1.62
C=CCC(OC(C)=O)[C@@H]1[C@@H](N(Cc2ccc(-c3cccc(C(F)(F)F)c3)o2)C(=O)Cc2ccc(OC)cc2)c2cc(OCCCO)ccc2N1C(=O)Cc1ccc2ccccc2c1 (stereo not given in full) | -0.763 | 0.685 | -0.429 | -0.472 | -0.427 | -0.0383 | -0.206 | -0.463 | -0.33 | 0.553
COCCOC(=O)N1C(=O)[C@@]2(c3cc(C#CCC(C(=O)OC)C(=O)OC)ccc31)[C@H](c1ccc(OCCO)cc1)N1[C@H](c3ccccc3)[C@H](c3ccccc3)OC(=O)[C@H]1[C@@H]2C(=O)Nc1nc2ccccc2s1 | 1.16 | -2.06 | 0.423 | 1.05 | -0.0309 | -0.0202 | -0.0793 | -0.114 | 0.743 | 1.06
